# Screens deposited in PubChem by National Center for Advancing Translational Sciences (NCATS).
# The list is not random: actives were taken first. Their share in the collection is about 19%.
# DT40 TDP1 no CPT: qHTS for Inhibitors of human tyrosyl-DNA phosphodiesterase 1 (TDP1): qHTS in cells in absence of CPT; DT40 Tdp1-/- hTDP1 cells, no CPT, ATP luminescence, 48 h; Potency, µM (doses to about 46.2 µM), inactives show top-dose activity change, negative = growth inhibition, hits mostly inhibitors; actives 15% (n = 420,000); AID 686978, 2013; also: potency is read from the fitted curve at half-maximal effect; nearly all actives have a fitted effect of over 55% in size
#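 Growth of hTDP1-complemented DT40 Tdp1-knockout cells is measured by ATP luminescence after at least 48 hr compound exposure at 37 °C, with DMSO substituting for the 20 nM CPT used in the parallel screen.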
# TDP1 inh: qHTS Assay for Inhibitors of Tyrosyl-DNA Phosphodiesterase (TDP1) | Potency, µM (doses to about 130 µM), for the others: top-dose activity change, negative = inhibition, usual class: inhibitors | recombinant TDP1, AlphaScreen DNA substrate cleavage | Tyrosyl-DNA phosphodiesterase 1 (Homo sapiens), Q9NUW8 | actives 0.28% (n = 350,000); also: potency is read from the fitted curve at half-maximal effect; nearly all actives have a fitted effect of over 40% in size
# Target sequence (Q9NUW8 whole entry, looked up): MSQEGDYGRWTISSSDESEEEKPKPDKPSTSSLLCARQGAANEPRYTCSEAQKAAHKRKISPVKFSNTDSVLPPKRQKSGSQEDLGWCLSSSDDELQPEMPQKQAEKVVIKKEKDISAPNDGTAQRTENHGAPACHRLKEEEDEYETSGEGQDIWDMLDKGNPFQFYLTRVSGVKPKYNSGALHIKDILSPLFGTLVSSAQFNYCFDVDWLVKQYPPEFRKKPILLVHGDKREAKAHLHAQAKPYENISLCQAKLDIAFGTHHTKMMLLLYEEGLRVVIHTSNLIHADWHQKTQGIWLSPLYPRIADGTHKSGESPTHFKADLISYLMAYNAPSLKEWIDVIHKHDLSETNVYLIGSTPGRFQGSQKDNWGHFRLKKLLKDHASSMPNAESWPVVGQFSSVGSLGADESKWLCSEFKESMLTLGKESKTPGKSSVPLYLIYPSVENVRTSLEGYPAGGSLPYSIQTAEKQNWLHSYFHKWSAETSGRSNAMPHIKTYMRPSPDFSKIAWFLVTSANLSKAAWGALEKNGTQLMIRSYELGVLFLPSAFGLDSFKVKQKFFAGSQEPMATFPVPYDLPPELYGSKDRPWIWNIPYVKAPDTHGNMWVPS
#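 Signal: AlphaScreen proximity between streptavidin donor and anti-FITC acceptor beads on intact substrate. Reaction: Tdp1 1 nM, substrate 15 nM final, 5 min RT after 15 min compound preincubation.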
# Giardia killer: Small Molecules that selectively kill Giardia lamblia: qHTS; Giardia lamblia trophozoite viability; activity change, % at 7.66 µM, hits read low; actives 0.15% (n = 340,000); AID 540267, 2011; in the data active = activity change below about -80%; inconclusive = between about -30% and that limit;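 also: parasites exposed to compound for two days anaerobically before the ATP read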
#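 Giardia trophozoites, 100 cells per well, were exposed to compounds for 48 hrs at 37 deg C under anaerobic conditions; viability was then read as ATP content by bioluminescence after 15-30 min at room temperature.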
# IL1B secr inh: qHTS for Inhibitors of Inflammasome Signaling: IL-1-beta AlphaLISA Primary Screen; THP-1 LPS/ATP IL-1B secretion, AlphaLISA, 16 h; hits give low values; activity change, % at 57.5 µM; actives 4.7% (n = 360,000); AID 743279, 2014; in the data active = activity change below about -50%; inconclusive = mostly about -30% to -49%
#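 THP-1 cells pretreated 1 hr with compounds (up to 57.5 uM final), then stimulated with LPS (250 ng/mL final) plus ATP (1.25 mM final); secreted IL-1B measured by AlphaLISA after 16 hr, decreased signal indicating inhibition.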
# ELG1 repair inh: qHTS screen for small molecules that inhibit ELG1-dependent DNA repair in human embryonic kidney (HEK293T) cells expressing luciferase-tagged ELG1. HEK293T ELG1-luciferase reporter, luminescence, 16 h; DNA damage induced by 5-fluorouridine. Potency, µM (top dose mostly 46.1 µM), without a hit: at the highest dose activity change, negative = inhibition, actives largely listed as inhibitors. actives 2.3% (n = 330,000); also: potency is read from the fitted curve at half-maximal effect; nearly all actives have a fitted effect of over 55% in size
#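 Luminescence from the luciferase reporter, measured 30 min after ONE-Glo reagent at room temperature, was the read-out. Beforehand, 2,000 cells per well were exposed for 16 hr at 37 °C to 5-fluorouridine together with compound or vehicle.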
# DT40 TDP1 CPT: qHTS for Inhibitors of human tyrosyl-DNA phosphodiesterase 1 (TDP1): qHTS in cells in presence of CPT | chicken DT40 Tdp1-/-;hTDP1 cells + 20 nM CPT, ATP luminescence, 48 h | actives 12% (n = 420,000) | AID 686979, 2013 | Potency, µM (doses to about 46.2 µM), for inactives: at the top dose activity change, negative = growth inhibition, actives largely listed as inhibitors; also: potency is read from the fitted curve at half-maximal effect; nearly all actives have a fitted effect of over 55% in size
#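 Cell growth measured by CellTiter-Glo luminescence after a minimum 48 h, 37 C compound exposure with 20 nM CPT in Tdp1-knockout DT40 cells stably expressing hTDP1, seeded 400/well; qHTS titration format.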
# * hit, by the source's call; ? = inconclusive; nt = no result given; [ ] = another dose, or the depositor's remark. Unless noted, calls follow the shape of the dose curve; as a rule, active = well fitted curve in the direction sought with a large enough effect; inconclusive = small, poorly fitted or top-dose-only effect, or another doubt; inactive = no such curve, though single readings can be large; an effect the other way counts as inactive or inconclusive. % is scaled to controls: 0 for no effect and ±100 for the full control effect.
SMILES,DT40 TDP1 no CPT,TDP1 inh,Giardia killer,IL1B secr inh,ELG1 repair inh,DT40 TDP1 CPT
CC(C)(C)OC(=O)N(CCc1ccccc1)Cc1ccc(OCc2cccc(NC(=O)C3CC3)c2)cc1,4.61µM*,nt,25.2,?,nt,5.8µM*
O=C(Nc1ccc(N2CCCC2)cc1)c1cc(Cl)ccc1Cl,23.1µM*,nt,18.7,-2.8,-0.7%,23.1µM*
CCCCn1nc(NC(=O)c2cccc(Cl)c2)c2cc3cccc(C)c3nc21,?,-2.5%,nt,nt,nt,?
CCn1nc(C)c(CCN(C)C(=O)Nc2cccc(Cl)c2C)c1C,?,-3.8%,nt,nt,nt,-24.3%
CC[C@@H](C)[C@H](NS(=O)(=O)c1cccc2ccccc12)C(=O)N[C@H](C=O)Cc1c[nH]c2ccccc12,5.28µM*,17.1%,nt,nt,nt,5.92µM*
NC(=S)N/N=C\c1ccccc1OCc1ccccc1,?,7.1%,-5.6,-4.6,-8.5%,29.1µM*
CCOC(=O)c1c(NC(=O)CC2Nc3ccccc3NC2=O)sc(C)c1C (stereo not given),18.4µM*,5.3%,5.5,-5.3,?,8.2µM*
Cc1ccc(C2(O)C(=O)c3ccccc3C2=O)c(O)c1C,?,50.1µM*,19.5,-10.5,-24.4%,?
CCn1nc(NC(=O)c2ccncc2)c2cc3cc(C)ccc3nc21,23.1µM*,-3.7%,-2.0,?,?,?
CC(C)n1c(SCC(=O)N2CCN(C)CC2)nc2c1c(=O)n(C)c(=O)n2C,-8.6%,nt,18.0,-5.6,21.8%,-2.0%
CC(C)ON(C(C(=O)NO)C(C)C)S(=O)(=O)c1ccc(-c2ccccc2)cc1 (stereo not given),nt,10.8%,nt,nt,nt,nt
CSc1ccc(NC(=O)C2(C)CCN2C(=O)c2cc(C)n(C)n2)cc1 (stereo not given),20.6µM*,nt,nt,-3.5,nt,?
CCOC(=O)c1c(CN2CCN(C)CC2)n(-c2ccccc2)c2cc(Br)c(O)cc12,23.1µM*,2.8%,3.7,-12.0,-6.0%,?
COC(=O)c1cc2oc3ccccc3c2n1CC(=O)Nc1cccc(SC)c1,-25.0%,6.8%,nt,nt,nt,?
Cc1cc(C)n2ncc(C(=O)NCc3ccc(Cl)cc3)c2n1,-24.3%,-4.7%,-12.2,3.8,-9.7%,-16.3%
O=C1CCCc2c1[nH]c1ccccc21,-3.0%,1.0%,15.5,93.2,14.4%,?
COc1ccc(/C=C/C(=O)Nc2cc(C)nn2-c2nc3ccccc3[nH]2)cc1,18.4µM*,7.9%,-22.1,-5.6,?,?
Cc1ccc(-c2nn(-c3ccc(F)cc3)cc2C(=O)NC2CCC(O)CC2)cc1 (stereo not given),-7.4%,-0.7%,4.7,-8.3,?,-1.9%
CSC(C(=O)c1cc2ccccc2o1)c1ccccc1 (stereo not given),?,-13.3%,-8.5,8.6,?,-12.1%
CCCCNc1c2c(nc3c(-c4ccccc4)c(C)nn13)CCC2,29.1µM*,-0.5%,13.4,-26.3,?,20.6µM*
CN1CCN(C2=Nc3c(Cl)cc(Cl)c4cccc2c34)CC1,20.6µM*,8.1%,-6.0,-53.3*,1.1%,?
CCOc1ccccc1NC(=S)N(CCCN1CCOCC1)Cc1cn(C)c2ccccc12,?,0.0%,12.4,-10.9,-24.0%,16.4µM*
O=C1CC(c2cccc([N+](=O)[O-])c2)c2cc3c(cc2N1)CCC3 (stereo not given),25.9µM*,3.4%,-12.7,52.8,16.4µM*,18.4µM*
COc1cccc(C(O)c2nc(-c3cc4ccccc4o3)cs2)c1 (stereo not given),?,nt,nt,37.7,nt,?
CCOc1c(CNCCCSc2nc(C)cc(C)n2)cccc1OC,?,nt,3.9,7.5,-0.3%,20.6µM*
SMILES,DT40 TDP1 no CPT,TDP1 inh,Giardia killer,IL1B secr inh,ELG1 repair inh,DT40 TDP1 CPT
CCc1ccc(NC(=O)N(Cc2c[nH]c3ccccc23)C2CCCCCC2)cc1,7.31µM*,4.7%,29.0,nt,nt,20.6µM*
Cc1ccc(-c2nn3cnnc3c3ccccc23)cc1C,?,0.0%,27.7,34.4,-9.3%,?
COc1cccc(CNC(=O)COC(=O)CCCNC(=O)c2ccc(Cl)cc2)c1,1.0%,nt,11.2,17.6,19.0%,31.9%
CCn1nc(C)c(CNC(=O)CC2C(=O)NCCN2CC(C)(C)C)c1C (stereo not given),24.3%,2.5%,12.9,13.4,3.9%,0.7%
Cc1ccc(OCC(=O)NCCCNC(=O)c2ccc(C)nc2)cc1,-9.3%,-11.6%,3.7,-4.9,-1.6%,-3.6%
CC(C)N(C(=O)CSc1nc2ccccc2n1Cc1ccccc1)C(C)C,?,0.0%,-0.5,8.9,?,?
Cc1ccc(-c2ccc(CN3C(CC(C)C)C(=O)N(Cc4cn(CCC5OCCCO5)nn4)CCS3(=O)=O)cc2)cc1 (stereo not given),20.6µM*,nt,nt,-7.0,nt,18.4µM*
CCOC(=O)C1=C(CN2CCN(c3ccc(OC)cc3)CC2)NC(=O)NC1c1ccc(Cl)cc1 (stereo not given),14.6µM*,11.6%,nt,nt,nt,20.6µM*
O=C(C1CCN(S(=O)(=O)c2cc(Cl)ccc2Cl)CC1)N1CCCC1,-25.1%,nt,-16.7,-16.0,15.7%,-0.7%
CCOC(=O)CSC1=NC(=O)/C(=C/c2ccc(OC)cc2)S1,1.3µM*,-2.3%,8.3,-85.7*,?,1.46µM*
CCOC(=O)c1c(C)oc2nc(C)nc(NCCc3ccc(S(N)(=O)=O)cc3)c12,14.6µM*,6.3%,nt,nt,nt,23.1µM*
O=C(NN=Cc1ccc([N+](=O)[O-])cc1)c1ccncc1,-14.5%,nt,20.2,20.0,nt,-24.1%
Cc1ccc(C(=O)N/C(=C\c2ccc(Cl)cc2)C(=O)NC2CCCCC2)cc1,18.4µM*,-2.2%[12.3 µM],nt,nt,nt,?
COCCNc1nc(NCCOc2ccccc2)c2sc(-c3ccccc3)cc2n1,14.6µM*,nt,nt,-107.5*,nt,16.4µM*
